Experimental data: paper PMC5540273 (PLoS ONE, 2017)

The compounds below were run on BRAF. Conditions: concentration: 1 μM, replicates: in singlicate; n = 1.
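Note: KINOMEscan kinase panel screen.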

Row | Compound | %Inh [%]
1 | CCOc1nccc(-c2c(-c3ccc(F)cc3)ncn2C2CCNCC2)n1 [SB-249175] | 5
2 | Cl.Cl.NCC(NC(=O)c1cc(-c2cccnc2)c(-c2ccnc3[nH]ccc23)s1)c1ccccc1 (stereo not drawn) [GSK1323434] | 21
3 | Nc1ncnc2scc(-c3ccc(NC(=O)Cc4cc(F)ccc4F)cc3)c12.O=C(O)C(F)(F)F [SB-731254-M] | 4
4 | Cn1cc(-c2ccc3c(c2)CCN3C(=O)Cc2cc(F)cc(C(F)(F)F)c2)c2c(N)ncnc21 [GSK2635225] | 0
5 | COc1cccc2c(-c3ccncc3)c(-c3ccc(F)cc3)nn12 [GW468513] | 38
6 | COc1cccc(NC(=O)NCCNc2ccnc(Nc3ccc(F)cc3)n2)c1 [GSK1379879] | 0
7 | Cn1cc(-c2ccc3c(c2)CCN3C(=O)Cc2cc(F)cc(F)c2F)c2c(N)ncnc21 [GSK2634140] | 0
8 | CN(C)CCOc1ccc(-c2cc(-c3ccc(Cl)c(O)c3)c(-c3ccncc3)[nH]2)cc1.Cl.Cl [SB-684387] | 96.6

These compounds were tested on T1, BRK. Conditions: concentration: 1 μM, replicates: in singlicate; n = 1.
T1 construct: gene PTK6

Row | Compound | %Inh [%]
9 | COc1cc(Nc2nccc(N3CCC(NS(=O)(=O)c4ccc(NC(C)=O)cc4)CC3)n2)cc(OC)c1OC [GSK1379825] | 40
10 | Cc1cc(-c2ccnc(Nc3cccc(C#N)c3)n2)cc(C)c1O [GSK1440913] | 25
11 | Cc1ccc(C)c(NC(=O)Nc2ccc(C)c(-c3ccc(C(=O)Nc4ccncc4)cc3)c2)c1 [GSK1398473] | 25
12 | CN(C)CCNS(=O)(=O)c1ccc(-c2ccnc3[nH]ccc23)cc1 [GSK977620] | 16
13 | O=C(Nc1n[nH]c2nc(-c3cccc(O)c3)ccc12)C1CC1 [SB-711805] | 0
14 | COc1cccc(C2=C(Nc3cccc(O)c3)C(=O)NC2=O)c1 [SB-390771] | 33
15 | CSc1ccc(NC2=C(c3ccc(Cl)cc3)C(=O)NC2=O)cc1 [SB-317658] | 1
16 | Cc1ccc(O)cc1Nc1ccnc2cc(-c3ccc(CN4CCCCC4)o3)ccc12 [GW557777] | 99.5
17 | Fc1cc(Cl)ccc1Nc1ccnc2cc(-c3ccc(CN4CCOCC4)o3)ccc12 [GW560109] | 86
18 | COC(=O)Nc1nc2ccc(Oc3ccc(NC(=O)Nc4cc(C(F)(F)F)ccc4F)cc3)cc2[nH]1.Cl [GW654607] | 20
19 | CN(c1ccc(NC(=O)N2CCN(CCCN3CCOCC3)CC2)cc1)c1ccnc(Nc2ccc(CS(C)(=O)=O)cc2)n1.Cl [GW830899] | 27
20 | CCn1c(-c2nonc2N)nc2c(-c3ccccc3)ncc(OCCCN)c21.O=C(O)C(F)(F)F.O=C(O)C(F)(F)F [GSK260205] | 0
21 | COc1cc(Nc2nccc(N3CCC(NC(=O)Nc4ccc5c(c4)OCO5)C3)n2)cc(OC)c1OC (stereo not drawn) [GSK1379766] | 0
22 | Cc1ccc(NC(=O)c2ccnc(N3CCCCC3)c2)cc1-c1ccc(C(=O)NCC2CC2)cc1 [GW775610] | 12
23 | COC(=O)Nc1nc2ccc(Oc3ccc(CC(=O)Nc4cc(C(F)(F)F)ccc4F)cc3)cc2[nH]1 [GW680903] | 20
24 | COc1ccc(NC(=O)c2ccoc2)cc1-c1ccc(C(=O)NCC2CC2)cc1 [GW810437] | 0
25 | Cc1cccc(Nc2nc(NCCN)ncc2C(N)=O)c1 [GSK1292139] | 0
26 | Cl.N#CCc1ccc(Nc2nccc(Nc3ccc(Oc4ccccc4)cc3)n2)cc1 [GW639905] | 60
27 | Fc1cc(Cl)ccc1Nc1ccnc2cc(-c3ccc(CN4CCSCC4)o3)ccc12 [GW560106] | 92.3

Row | Compound | %Inh [%]
28 | NCCC(NC(=O)c1cc(Br)c(-c2ccnc3[nH]ccc23)s1)c1ccccc1.O=C(O)C(F)(F)F.O=C(O)C(F)(F)F (stereo not drawn) [GSK1307810] | 34
29 | O=C(O)C(F)(F)F.O=c1[nH]ccc2nc(N[C@@H]3CCNC3)nc(Nc3ccc4c(c3)S(=O)(=O)CC4)c12 [GSK2181306] | 18
30 | Cc1ccccc1CC(=O)N1CCc2cc(-c3cn(C)c4ncnc(N)c34)ccc21 [GSK2603346] | 71
31 | CCNC(=O)/C=C/c1n[nH]c2cc(Sc3ccccc3C(=O)NC)ccc12 | 15
32 | Nc1ncc(-c2ccc3nccc(-c4ccncc4)c3c2)cc1S(=O)(=O)N1CCCCC1 [GSK1693850] | 18
33 | CS(=O)(=O)c1cccc(CNc2nc(Nc3ccc4c(c3)CCC(=O)N4)ncc2C(F)(F)F)c1 | 0
34 | COc1ccc(C)c(Nc2ccnc(Nc3ccc(-c4cnc[nH]4)cc3)n2)c1.Cl [GW784041] | 20
35 | O=C(O)C(F)(F)F.O=c1[nH]ccc2nc(N[C@@H]3CCNC3)nc(Nc3cc(Cl)cc(Cl)c3)c12 [GSK2188764] | 5
36 | Cl.Cl.NC(CNC(=O)c1cc(Br)c(-c2ccnc3[nH]ccc23)s1)c1ccccc1 (stereo not drawn) [GSK1322949] | 0
37 | COC(=O)Nc1nc2cc(Oc3ccc(NC(=O)Nc4cccc(SC)c4)cc3)ccc2[nH]1.Cl [GW697999] | 15
38 | CCOc1nccc(-c2c(-c3ccc(F)cc3)ncn2C2CCNCC2)n1 [SB-249175] | 0
39 | Cl.Cl.NCC(NC(=O)c1cc(-c2cccnc2)c(-c2ccnc3[nH]ccc23)s1)c1ccccc1 (stereo not drawn) [GSK1323434] | 7
40 | Nc1ncnc2scc(-c3ccc(NC(=O)Cc4cc(F)ccc4F)cc3)c12.O=C(O)C(F)(F)F [SB-731254-M] | 6
41 | Cn1cc(-c2ccc3c(c2)CCN3C(=O)Cc2cc(F)cc(C(F)(F)F)c2)c2c(N)ncnc21 [GSK2635225] | 44
42 | COc1cccc2c(-c3ccncc3)c(-c3ccc(F)cc3)nn12 [GW468513] | 1
43 | COc1cccc(NC(=O)NCCNc2ccnc(Nc3ccc(F)cc3)n2)c1 [GSK1379879] | 30
44 | Cn1cc(-c2ccc3c(c2)CCN3C(=O)Cc2cc(F)cc(F)c2F)c2c(N)ncnc21 [GSK2634140] | 22
45 | CN(C)CCOc1ccc(-c2cc(-c3ccc(Cl)c(O)c3)c(-c3ccncc3)[nH]2)cc1.Cl.Cl [SB-684387] | 75
